ASM inhibitor: Inhibitors of Secretory Acid Sphingomyelinase (S-ASM): qHTS; Potency, µM (series often up to 57.5 µM), for inactives: top-dose activity change, negative = inhibition, most hits filed as inhibitors; placental ASM, HMU-PC fluorogenic substrate, 60 min; AID 504937, 2011; 0.006% of 340,000 active; further: potency means the concentration at half of the fitted maximal effect
Target sequence (P17405 47-631 limits assumed): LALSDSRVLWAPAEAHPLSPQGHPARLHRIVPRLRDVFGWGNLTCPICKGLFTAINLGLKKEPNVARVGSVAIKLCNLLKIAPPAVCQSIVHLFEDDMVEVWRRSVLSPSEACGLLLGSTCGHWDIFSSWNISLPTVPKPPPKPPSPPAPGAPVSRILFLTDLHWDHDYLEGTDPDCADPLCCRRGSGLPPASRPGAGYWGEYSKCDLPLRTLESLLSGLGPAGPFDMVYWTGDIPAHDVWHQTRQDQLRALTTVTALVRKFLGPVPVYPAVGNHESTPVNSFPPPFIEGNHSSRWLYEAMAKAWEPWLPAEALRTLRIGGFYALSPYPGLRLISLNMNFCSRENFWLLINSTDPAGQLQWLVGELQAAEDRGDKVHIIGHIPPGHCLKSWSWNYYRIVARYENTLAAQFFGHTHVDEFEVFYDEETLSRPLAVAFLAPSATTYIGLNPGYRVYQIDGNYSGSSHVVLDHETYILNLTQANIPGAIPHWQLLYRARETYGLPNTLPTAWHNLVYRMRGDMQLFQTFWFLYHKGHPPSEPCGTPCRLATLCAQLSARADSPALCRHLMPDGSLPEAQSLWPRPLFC
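Human placenta-derived ASM enzyme was preincubated with compound for 10 minutes at room temperature, then given fluorogenic substrate HMU-PC0 (9 uM final) for 60 minutes at 37 °C; a pH 10 stop preceded fluorescence reading at Ex 386/Em 447 nm.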
SW480 rereplic: A quantitative high throughput screen for small molecules that induce DNA re-replication in SW480 colon adenocarcinoma cells. Potency, µM (series often up to 46.1 µM), inactives show top-dose re-replication activation, actives largely listed as activators. SW480 DNA re-replication, Hoechst DNA content imaging, 48 h. AID 624297, 2012. 1.8% of 340,000 active; further: potency means the concentration at half of the fitted maximal effect; % of control where 0% means no effect; nearly all actives have a fitted effect of over 55% in size
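DNA re-replication was detected as more nuclei of elevated Hoechst intensity after 48 hr exposure to compound (23 nL pinned per well of 250 cells).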
MCF10A rerep: A quantitative high throughput screen for small molecules that induce DNA re-replication in MCF 10a normal breast cells; Potency, µM (titrated, usually from 46.1 µM), without a hit: at the highest dose activity, positive = re-replication, hits mostly activators; 2.9% of 350,000 active; AID 624296, 2012; MCF 10A DNA re-replication, Hoechst nuclear intensity, 48 h; further: potency means the concentration at half of the fitted maximal effect; % of control where 0% means no effect; nearly all actives have a fitted effect of over 50% in size
KB-V1 cytotox: qHTS assay for MDR1-selective chemotherapeutics: Primary screen using the drug-selected MDR subline cells KB-V1; KB-V1 MDR cells viability, CellTiter-Glo, 72 h; 3.4% of 400,000 active; Potency, µM (series often up to 46.1 µM), usual class: cytotoxic; further: potency means the concentration at half of the fitted maximal effect; on the % scale 0 is the no-effect control and ±100 the full control effect; nearly all actives have a fitted effect of over 60% in size
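Readout: CellTiter-Glo luminescence, 10 min after addition. Cells: KB-V1 MDR subline, 72 h at 37 degrees C with compound. Analysis: corrected, normalized data fitted to concentration-effect curves.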
Giardia kill: Small Molecules that selectively kill Giardia lamblia: qHTS; Giardia lamblia trophozoite viability; activity change, % at 7.66 µM, hits read low; 0.15% of 340,000 active; AID 540267, 2011; in the data active means activity change below about -80%; inconclusive means between about -30% and that limit;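 further: parasites exposed to compound for two days anaerobically before the ATP read; on the % scale 0 is the no-effect control and ±100 the full control effect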
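Each well holds 100 Giardia trophozoites and compound. After two days (48 hrs) at 37 deg C in anaerobic conditions, ATP is quantified by luminescence.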
KB-3-1 cytotox: qHTS assay for MDR1-selective chemotherapeutics: Primary screen using the parental adenocarcinoma cell KB-3-1. KB-3-1 viability, CellTiter-Glo ATP luminescence, 72 h. Potency, µM (highest dose often 46.1 µM), hits mostly cytotoxic. 1.4% of 400,000 active. AID 1347075, 2019; further: potency means the concentration at half of the fitted maximal effect; on the % scale 0 is the no-effect control and ±100 the full control effect; nearly all actives have a fitted effect of over 60% in size
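72 h, 37 °C compound treatment of KB-3-1 parental cells; CellTiter-Glo added, 10 min, luminescence read. Data corrected against DMSO-only plates and normalized before curve fitting.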
The depositor's hits bear a star. Only some compounds are listed: those with a hit (about 6.9% of all), similar ones and a draw of the others. Unless noted, the call rests on the fitted dose curve; in most records, active means well fitted curve in the direction sought with a large enough effect; inconclusive means small, poorly fitted or top-dose-only effect, or another doubt; inactive means no such curve, though single readings can be large; an effect the other way counts as inactive or inconclusive.

`COCCCNC(=O)N1[C@H](c2cccs2)[C@@H](C)C(=O)[C@@H](C)[C@@H]1c1cccs1` gave KB-V1 cytotox inactive and KB-3-1 cytotox inactive.
For Clc1ccc(-c2nnc3sc(-c4ccc(Br)o4)nn23)c(Cl)c1 the results were ASM inhibitor 5%, SW480 rereplic 3%, MCF10A rerep 9.2µM*, KB-V1 cytotox inconclusive, Giardia kill 34 and KB-3-1 cytotox inactive.
`COc1ccccc1C1C(C(=O)c2cc3ccccc3o2)=C(O)C(=O)N1c1cc(C)on1` (configuration not stated) gave ASM inhibitor 5%, SW480 rereplic -12%, MCF10A rerep inconclusive, KB-V1 cytotox inactive, Giardia kill -18 and KB-3-1 cytotox inactive.
Screening Cc1cc(C)c(NC(=O)CN(CC(=O)O)CC(=O)O)c(C)c1Br returned SW480 rereplic 0% and MCF10A rerep 3%.
Screening COc1ccccc1CNC(=O)CN1C(=O)CSc2c1c(C)nn2-c1ccccc1 returned KB-V1 cytotox inactive and KB-3-1 cytotox inactive.
Screening CNS(=O)(=O)c1cn(CC(=O)N2CCN(c3ccc(C(C)=O)cc3)CC2)cc1S(=O)(=O)NC returned KB-V1 cytotox inactive and KB-3-1 cytotox inactive.
`O=C(NCC1CCCC(CNC(=O)Nc2ccc(Cl)cn2)C1)Nc1ccc(Cl)cn1` (configuration not stated) gave ASM inhibitor -19%, SW480 rereplic inconclusive, MCF10A rerep inconclusive, KB-V1 cytotox inconclusive, Giardia kill 11 and KB-3-1 cytotox inconclusive.
Screening O=C(NCc1ccc(Cl)cc1)c1ccc(-c2ccccc2C(F)(F)F)o1 returned ASM inhibitor -14%, SW480 rereplic 0%, MCF10A rerep 23µM*, KB-V1 cytotox inactive, Giardia kill 14 and KB-3-1 cytotox inactive.
For O=C(C[N+]1(CCO)CCOCC1)c1cccs1 the results were KB-V1 cytotox inactive and KB-3-1 cytotox inactive.
CC(C)OC(=O)c1c(F)c(F)c(N2CCOCC2)c(F)c1F was read as ASM inhibitor -1%, SW480 rereplic 1%, MCF10A rerep 3.3µM*, KB-V1 cytotox inactive, Giardia kill -3 and KB-3-1 cytotox inactive.
`COc1ccc(C2C(C(=O)Nc3cc(OC)c(OC)c(OC)c3)c3ccccc3C(=O)N2C)cc1` (configuration not stated) gave ASM inhibitor -4%, SW480 rereplic 6.5µM*, MCF10A rerep inconclusive, KB-V1 cytotox inconclusive, Giardia kill 0 and KB-3-1 cytotox inconclusive.
`O=c1c2c3nc4ccccc4nc3n(-c3ccc4c(c3)OCCO4)c2ncn1C1CCCC1` gave ASM inhibitor 111%, SW480 rereplic 13µM*, MCF10A rerep 7.1µM*, KB-V1 cytotox inconclusive, Giardia kill 21 and KB-3-1 cytotox inconclusive.
Screening CCOc1ccccc1OCCCC(=O)N1CCN(S(=O)(=O)c2cccc(F)c2)CC1 returned ASM inhibitor 3%, SW480 rereplic 1%, MCF10A rerep 13%, KB-V1 cytotox 6.5µM*, Giardia kill -6 and KB-3-1 cytotox inactive.
`C=CCOC(=O)C1=C[C@@H](c2cn(C(C)=O)c3ccccc23)C[C@@H](OCc2ccc(CO)cc2)O1` gave ASM inhibitor -6%, SW480 rereplic -29%, MCF10A rerep 23µM*, KB-V1 cytotox inactive, Giardia kill -10 and KB-3-1 cytotox inactive.
Screening O=C(CN1c2ccccc2Sc2ccccc21)NNC(=S)Nc1ccc(Cl)cc1Cl returned ASM inhibitor -2%, SW480 rereplic 0%, MCF10A rerep inconclusive, KB-V1 cytotox 13µM*, Giardia kill 2 and KB-3-1 cytotox 21µM*.
O=S(=O)(Nc1ccc2c(c1)oc1ccccc12)N1CCCC1 was read as ASM inhibitor -11%, SW480 rereplic -2%, MCF10A rerep -16%, KB-V1 cytotox inactive, Giardia kill -10 and KB-3-1 cytotox inactive.
`N=c1c(C(=O)NCC2CCCO2)cc2c(=O)n3ccccc3nc2n1Cc1cccnc1` (configuration not stated) gave ASM inhibitor inactive, SW480 rereplic 10µM*, MCF10A rerep 13µM*, KB-V1 cytotox inactive, Giardia kill 12 and KB-3-1 cytotox inactive.
`CCc1ccccc1NCC(=O)Nc1ccc(Cl)c(C(F)(F)F)c1` gave ASM inhibitor -13%, SW480 rereplic inconclusive, MCF10A rerep inconclusive, KB-V1 cytotox 21µM*, Giardia kill 0 and KB-3-1 cytotox inconclusive.
CCN1C(=O)c2cccc3c(S(=O)(=O)NCc4ccccc4)ccc1c23 was read as ASM inhibitor 365%, SW480 rereplic inconclusive, MCF10A rerep 16µM*, KB-V1 cytotox inactive, Giardia kill 2 and KB-3-1 cytotox inactive.
CCC(C(=O)OCc1csc(CC(=O)Nc2ccccc2C)n1)c1ccccc1 (configuration not stated) was read as ASM inhibitor 1%, SW480 rereplic 19%, MCF10A rerep 2%, KB-V1 cytotox inconclusive, Giardia kill -10 and KB-3-1 cytotox inactive.
`COc1cc(C2C3=C(COC3=O)Oc3cc4c(cc32)OCO4)cc(OC)c1O` (configuration not stated) gave ASM inhibitor 2%, SW480 rereplic inconclusive, MCF10A rerep inconclusive, KB-V1 cytotox inconclusive, Giardia kill 6 and KB-3-1 cytotox inconclusive.
Screening COc1ccc(-n2c(CCc3ccccc3)nnc2SCC(=O)c2ccc(Cl)cc2)cc1 returned ASM inhibitor -9%, SW480 rereplic 14%, MCF10A rerep 23%, KB-V1 cytotox 5.8µM*, Giardia kill -9 and KB-3-1 cytotox inconclusive.
For COc1ccc(OC)c(NC(=S)NCCSc2ccc(C)cc2)c1 the results were ASM inhibitor -3%, SW480 rereplic 0%, MCF10A rerep 0%, KB-V1 cytotox 23µM*, Giardia kill -16 and KB-3-1 cytotox inactive.
Oc1ccc(Br)cc1C1C=C(c2ccc3c(c2)OCO3)NC(c2ccc(Br)cc2)N1 (configuration not stated) was read as KB-V1 cytotox inactive, Giardia kill 5 and KB-3-1 cytotox inactive.
`Cc1ccc(Cn2c(CO)cnc2SCC(=O)NCc2ccccc2Cl)cc1` gave KB-V1 cytotox inactive and KB-3-1 cytotox inactive.
CCCCn1cnc2c(c(-c3ccccc3)c(-c3ccccc3)n2Cc2ccco2)c1=N was read as ASM inhibitor 2%, SW480 rereplic -10%, MCF10A rerep 6%, KB-V1 cytotox inactive, Giardia kill 4 and KB-3-1 cytotox inactive.
COc1ccc(NC(=O)CN2C(=O)CSC(C)C2=O)cc1 (configuration not stated) was read as ASM inhibitor -2%, SW480 rereplic 5%, MCF10A rerep -2%, KB-V1 cytotox inactive, Giardia kill -6 and KB-3-1 cytotox inactive.
`CCN1CCc2c(C#N)c(N3CCCCC3)nc(NCc3ccccc3)c2C1` gave ASM inhibitor 176%, SW480 rereplic inconclusive, MCF10A rerep inconclusive, KB-V1 cytotox inconclusive, Giardia kill 3 and KB-3-1 cytotox inconclusive.
For O=C(CN1CCC(C(=O)c2ccc(F)cc2)CC1)NCc1ccccc1F the results were ASM inhibitor -1%, SW480 rereplic 17%, MCF10A rerep 0%, KB-V1 cytotox 9.2µM*, Giardia kill -2 and KB-3-1 cytotox inconclusive.

Compound activity (PubChem)
